For two compounds, inhibition results are on record in ChEMBL document CHEMBL1961873, “Compounds: GSK PKIS; Assays: Nanosyn kinase panel” (2012).

The target of experiment [1] is Protein kinase C gamma type (Homo sapiens) (UniProt P05129). The following applies: at 1 µM.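 Note: each value is an averaged percent inhibition of the enzyme.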
For experiment [2], the target named is T1, Protein kinase C iota type (Homo sapiens) (UniProt P41743).
T1 sequence (whole entry): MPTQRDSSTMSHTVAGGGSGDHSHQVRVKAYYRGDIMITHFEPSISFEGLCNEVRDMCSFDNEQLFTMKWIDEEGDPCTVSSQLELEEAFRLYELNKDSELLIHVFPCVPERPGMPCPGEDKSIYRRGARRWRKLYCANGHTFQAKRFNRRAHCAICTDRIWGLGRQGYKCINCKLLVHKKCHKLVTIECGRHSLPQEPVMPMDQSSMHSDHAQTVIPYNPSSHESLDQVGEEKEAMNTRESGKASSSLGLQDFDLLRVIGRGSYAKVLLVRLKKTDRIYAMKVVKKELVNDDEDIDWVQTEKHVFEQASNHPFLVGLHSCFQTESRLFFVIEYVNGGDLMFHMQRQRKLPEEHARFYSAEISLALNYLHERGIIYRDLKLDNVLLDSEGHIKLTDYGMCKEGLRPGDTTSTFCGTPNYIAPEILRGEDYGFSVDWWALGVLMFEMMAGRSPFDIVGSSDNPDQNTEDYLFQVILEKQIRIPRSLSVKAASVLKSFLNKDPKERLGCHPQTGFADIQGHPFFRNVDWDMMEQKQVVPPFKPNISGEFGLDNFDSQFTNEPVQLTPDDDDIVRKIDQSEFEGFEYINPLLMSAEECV
The following applies: at 0.1 µM.

The target of experiment [3] is T1, Protein kinase C iota type (Homo sapiens). The following applies: at 1 µM.
For experiment [4], the target named is Protein kinase C theta type (Homo sapiens) (UniProt Q04759). The following applies: at 0.1 µM.
Experiment [5] shares this target. The following applies: at 1 µM.
The target in experiment [6] is Protein kinase C beta type (Homo sapiens) (UniProt P05771). The following applies: at 0.1 µM.
Experiment [7] shares this target. The following applies: at 1 µM.
For experiment [8], the target named is T2, Serine/threonine-protein kinase D1 (Homo sapiens) (UniProt Q15139).
T2 sequence (whole entry): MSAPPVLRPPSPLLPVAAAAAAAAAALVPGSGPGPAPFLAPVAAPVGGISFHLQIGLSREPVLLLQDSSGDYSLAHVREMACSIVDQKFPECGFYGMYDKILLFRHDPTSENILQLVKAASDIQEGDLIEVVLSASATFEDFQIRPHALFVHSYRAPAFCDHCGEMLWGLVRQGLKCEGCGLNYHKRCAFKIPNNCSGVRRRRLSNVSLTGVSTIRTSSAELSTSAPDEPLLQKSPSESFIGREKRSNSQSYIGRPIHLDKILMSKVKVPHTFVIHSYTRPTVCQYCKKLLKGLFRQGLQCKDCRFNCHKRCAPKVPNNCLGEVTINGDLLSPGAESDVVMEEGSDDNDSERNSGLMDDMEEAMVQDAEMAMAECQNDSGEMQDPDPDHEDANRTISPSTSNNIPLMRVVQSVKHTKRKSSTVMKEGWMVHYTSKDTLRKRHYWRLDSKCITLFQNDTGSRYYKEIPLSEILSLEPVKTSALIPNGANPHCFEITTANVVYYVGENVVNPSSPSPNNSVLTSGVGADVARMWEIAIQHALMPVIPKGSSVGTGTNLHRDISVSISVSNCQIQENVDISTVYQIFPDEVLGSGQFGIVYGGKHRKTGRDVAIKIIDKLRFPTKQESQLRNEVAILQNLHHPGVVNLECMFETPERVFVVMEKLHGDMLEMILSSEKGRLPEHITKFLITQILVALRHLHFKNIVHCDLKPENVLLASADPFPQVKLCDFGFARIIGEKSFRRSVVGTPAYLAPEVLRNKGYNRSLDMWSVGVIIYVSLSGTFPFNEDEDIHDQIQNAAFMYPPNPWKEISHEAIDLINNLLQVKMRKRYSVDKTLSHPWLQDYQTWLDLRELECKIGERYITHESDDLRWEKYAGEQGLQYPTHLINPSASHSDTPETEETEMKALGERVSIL
The following applies: at 0.1 µM.

Experiment [9] deals with T2, Serine/threonine-protein kinase D1 (Homo sapiens). The following applies: at 1 µM.
For experiment [10], the target named is T3, Serine/threonine-protein kinase D2 (Homo sapiens) (UniProt Q9BZL6).
T3 sequence (whole entry): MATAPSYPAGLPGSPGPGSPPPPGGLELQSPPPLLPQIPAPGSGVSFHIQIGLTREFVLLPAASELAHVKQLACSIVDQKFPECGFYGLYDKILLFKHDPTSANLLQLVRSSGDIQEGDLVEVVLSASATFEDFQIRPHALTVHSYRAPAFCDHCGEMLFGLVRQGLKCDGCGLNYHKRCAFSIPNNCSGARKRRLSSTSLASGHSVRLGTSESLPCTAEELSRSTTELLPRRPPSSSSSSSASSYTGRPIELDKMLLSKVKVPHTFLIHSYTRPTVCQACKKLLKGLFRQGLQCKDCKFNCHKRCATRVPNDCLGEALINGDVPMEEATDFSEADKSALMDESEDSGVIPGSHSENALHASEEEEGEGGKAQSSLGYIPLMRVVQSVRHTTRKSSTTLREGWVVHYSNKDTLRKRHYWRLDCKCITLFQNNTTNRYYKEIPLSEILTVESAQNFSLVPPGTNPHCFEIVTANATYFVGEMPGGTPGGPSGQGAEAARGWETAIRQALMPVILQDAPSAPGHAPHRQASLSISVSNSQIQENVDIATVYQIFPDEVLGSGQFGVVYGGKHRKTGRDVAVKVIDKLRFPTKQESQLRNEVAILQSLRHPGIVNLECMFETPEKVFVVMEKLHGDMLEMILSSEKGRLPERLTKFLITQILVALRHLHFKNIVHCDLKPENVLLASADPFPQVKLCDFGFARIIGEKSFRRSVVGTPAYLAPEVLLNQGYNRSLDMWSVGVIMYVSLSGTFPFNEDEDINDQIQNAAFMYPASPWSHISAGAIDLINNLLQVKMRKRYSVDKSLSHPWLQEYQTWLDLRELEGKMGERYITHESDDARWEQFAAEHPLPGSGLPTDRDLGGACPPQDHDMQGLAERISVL
The following applies: at 0.1 µM.

Experiment [11] concerns the target T3, Serine/threonine-protein kinase D2 (Homo sapiens). The following applies: at 1 µM.
Experiment [12] addresses T4, Serine/threonine-protein kinase D3 (Homo sapiens) (UniProt O94806).
T4 sequence (whole entry): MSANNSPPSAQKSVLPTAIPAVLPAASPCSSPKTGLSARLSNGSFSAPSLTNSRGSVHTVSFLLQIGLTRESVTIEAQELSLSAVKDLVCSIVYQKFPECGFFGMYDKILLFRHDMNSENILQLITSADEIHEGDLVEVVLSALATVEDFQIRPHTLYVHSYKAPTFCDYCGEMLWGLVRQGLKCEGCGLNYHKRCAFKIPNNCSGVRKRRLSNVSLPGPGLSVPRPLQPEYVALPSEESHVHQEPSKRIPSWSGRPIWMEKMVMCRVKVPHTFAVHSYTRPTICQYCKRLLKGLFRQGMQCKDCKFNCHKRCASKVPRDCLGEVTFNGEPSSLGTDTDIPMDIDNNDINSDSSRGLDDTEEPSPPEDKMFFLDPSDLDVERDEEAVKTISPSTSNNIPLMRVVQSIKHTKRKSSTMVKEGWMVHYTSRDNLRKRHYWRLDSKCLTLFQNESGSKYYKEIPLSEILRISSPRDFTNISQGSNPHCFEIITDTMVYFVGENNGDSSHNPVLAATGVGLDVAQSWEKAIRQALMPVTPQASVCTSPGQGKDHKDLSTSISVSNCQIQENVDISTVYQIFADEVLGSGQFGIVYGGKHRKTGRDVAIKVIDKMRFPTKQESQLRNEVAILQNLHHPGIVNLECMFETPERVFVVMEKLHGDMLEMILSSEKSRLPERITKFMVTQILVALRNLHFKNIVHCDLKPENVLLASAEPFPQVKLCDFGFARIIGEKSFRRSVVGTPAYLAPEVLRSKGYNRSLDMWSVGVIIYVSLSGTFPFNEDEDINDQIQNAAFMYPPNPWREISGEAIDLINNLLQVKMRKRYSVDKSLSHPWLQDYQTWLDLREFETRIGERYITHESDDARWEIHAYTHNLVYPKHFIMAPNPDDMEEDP
The following applies: at 0.1 µM.

The target in experiment [13] is T4, Serine/threonine-protein kinase D3 (Homo sapiens). The following applies: at 1 µM.
In experiment [14] the target is T5, cGMP-dependent protein kinase 1 (Homo sapiens) (UniProt Q13976).
T5 sequence (whole entry): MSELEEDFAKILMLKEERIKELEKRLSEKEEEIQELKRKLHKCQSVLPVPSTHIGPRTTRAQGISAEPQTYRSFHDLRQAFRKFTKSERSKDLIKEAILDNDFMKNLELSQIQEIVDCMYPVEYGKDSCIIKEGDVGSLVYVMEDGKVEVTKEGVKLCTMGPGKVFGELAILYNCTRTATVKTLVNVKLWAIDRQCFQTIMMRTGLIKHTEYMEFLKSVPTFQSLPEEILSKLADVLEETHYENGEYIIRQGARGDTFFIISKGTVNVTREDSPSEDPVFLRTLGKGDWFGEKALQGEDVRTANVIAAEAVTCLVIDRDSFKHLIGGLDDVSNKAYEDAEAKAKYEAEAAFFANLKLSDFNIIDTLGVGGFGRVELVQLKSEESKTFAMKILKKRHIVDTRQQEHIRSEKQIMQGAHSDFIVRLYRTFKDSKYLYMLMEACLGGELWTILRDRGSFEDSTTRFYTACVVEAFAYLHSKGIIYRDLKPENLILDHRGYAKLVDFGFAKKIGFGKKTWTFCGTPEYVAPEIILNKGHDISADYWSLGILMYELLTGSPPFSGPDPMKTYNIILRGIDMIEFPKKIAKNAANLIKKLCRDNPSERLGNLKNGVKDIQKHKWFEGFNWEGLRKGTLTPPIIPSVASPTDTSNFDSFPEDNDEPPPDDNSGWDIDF
The following applies: at 0.1 µM.

Experiment [15] has as its target T5, cGMP-dependent protein kinase 1 (Homo sapiens). The following applies: at 1 µM.
Experiment [16] addresses T6, cGMP-dependent protein kinase 2 (Homo sapiens) (UniProt Q13237).
T6 sequence (whole entry): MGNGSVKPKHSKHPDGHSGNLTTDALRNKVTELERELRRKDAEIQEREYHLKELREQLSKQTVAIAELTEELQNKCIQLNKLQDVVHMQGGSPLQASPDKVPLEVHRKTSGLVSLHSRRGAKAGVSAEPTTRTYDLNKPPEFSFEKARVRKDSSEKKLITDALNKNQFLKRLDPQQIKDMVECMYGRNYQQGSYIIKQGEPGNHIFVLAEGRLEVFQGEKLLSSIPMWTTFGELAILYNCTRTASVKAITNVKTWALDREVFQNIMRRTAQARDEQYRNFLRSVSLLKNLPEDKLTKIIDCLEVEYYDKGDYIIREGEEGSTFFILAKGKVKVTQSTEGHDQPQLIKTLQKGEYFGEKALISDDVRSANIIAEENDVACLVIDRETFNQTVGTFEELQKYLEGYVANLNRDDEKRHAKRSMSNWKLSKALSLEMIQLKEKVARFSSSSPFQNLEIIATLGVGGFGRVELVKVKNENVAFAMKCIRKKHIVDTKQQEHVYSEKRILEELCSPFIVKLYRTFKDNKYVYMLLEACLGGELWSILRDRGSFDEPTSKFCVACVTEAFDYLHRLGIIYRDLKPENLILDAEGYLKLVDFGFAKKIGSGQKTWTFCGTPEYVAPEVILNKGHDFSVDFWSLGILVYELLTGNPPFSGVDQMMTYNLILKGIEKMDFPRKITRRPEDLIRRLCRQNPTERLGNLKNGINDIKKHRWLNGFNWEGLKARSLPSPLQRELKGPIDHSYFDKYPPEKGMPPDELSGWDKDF
The following applies: at 0.1 µM.

For experiment [17], the target named is T6, cGMP-dependent protein kinase 2 (Homo sapiens). The following applies: at 1 µM.
The target of experiment [18] is T7, cAMP-dependent protein kinase catalytic subunit PRKX (Homo sapiens) (UniProt P51817).
T7 sequence (whole entry): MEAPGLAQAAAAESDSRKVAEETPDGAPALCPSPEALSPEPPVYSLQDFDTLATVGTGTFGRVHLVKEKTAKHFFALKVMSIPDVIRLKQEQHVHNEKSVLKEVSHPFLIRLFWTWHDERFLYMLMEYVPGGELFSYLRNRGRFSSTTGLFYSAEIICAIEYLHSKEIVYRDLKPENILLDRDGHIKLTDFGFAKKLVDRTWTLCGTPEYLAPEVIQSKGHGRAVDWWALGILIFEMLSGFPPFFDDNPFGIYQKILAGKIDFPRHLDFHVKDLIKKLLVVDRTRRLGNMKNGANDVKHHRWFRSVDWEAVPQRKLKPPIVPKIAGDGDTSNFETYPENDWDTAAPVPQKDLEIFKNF
The following applies: at 0.1 µM.

The target in experiment [19] is T7, cAMP-dependent protein kinase catalytic subunit PRKX (Homo sapiens). The following applies: at 1 µM.
Experiment [20] has as its target Rho-associated protein kinase 1 (Homo sapiens) (UniProt Q13464). The following applies: at 0.1 µM.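 Note: values are mean percent inhibition of ROCK1.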

Chain of Protein kinase C beta type (Homo sapiens) (P05771 2-671 limits assumed): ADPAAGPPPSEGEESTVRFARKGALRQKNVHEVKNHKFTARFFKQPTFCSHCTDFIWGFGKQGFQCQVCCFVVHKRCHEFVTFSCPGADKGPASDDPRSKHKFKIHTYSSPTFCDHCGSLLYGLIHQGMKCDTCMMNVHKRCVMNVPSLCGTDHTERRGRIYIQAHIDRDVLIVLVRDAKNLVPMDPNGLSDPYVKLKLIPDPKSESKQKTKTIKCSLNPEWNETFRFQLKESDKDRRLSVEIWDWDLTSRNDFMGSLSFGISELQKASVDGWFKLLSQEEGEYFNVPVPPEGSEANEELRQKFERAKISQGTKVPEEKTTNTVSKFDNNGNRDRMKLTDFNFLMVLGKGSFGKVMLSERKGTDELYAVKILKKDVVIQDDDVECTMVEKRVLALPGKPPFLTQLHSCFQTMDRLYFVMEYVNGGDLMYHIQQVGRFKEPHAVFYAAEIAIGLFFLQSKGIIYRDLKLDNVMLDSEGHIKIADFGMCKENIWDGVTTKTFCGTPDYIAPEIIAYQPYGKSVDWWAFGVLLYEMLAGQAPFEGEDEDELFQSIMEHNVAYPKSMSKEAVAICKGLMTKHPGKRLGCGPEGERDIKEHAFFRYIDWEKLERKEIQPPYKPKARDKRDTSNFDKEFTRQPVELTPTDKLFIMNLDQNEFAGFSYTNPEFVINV
Chain of Protein kinase C theta type (Homo sapiens) (Q04759 whole entry, looked up): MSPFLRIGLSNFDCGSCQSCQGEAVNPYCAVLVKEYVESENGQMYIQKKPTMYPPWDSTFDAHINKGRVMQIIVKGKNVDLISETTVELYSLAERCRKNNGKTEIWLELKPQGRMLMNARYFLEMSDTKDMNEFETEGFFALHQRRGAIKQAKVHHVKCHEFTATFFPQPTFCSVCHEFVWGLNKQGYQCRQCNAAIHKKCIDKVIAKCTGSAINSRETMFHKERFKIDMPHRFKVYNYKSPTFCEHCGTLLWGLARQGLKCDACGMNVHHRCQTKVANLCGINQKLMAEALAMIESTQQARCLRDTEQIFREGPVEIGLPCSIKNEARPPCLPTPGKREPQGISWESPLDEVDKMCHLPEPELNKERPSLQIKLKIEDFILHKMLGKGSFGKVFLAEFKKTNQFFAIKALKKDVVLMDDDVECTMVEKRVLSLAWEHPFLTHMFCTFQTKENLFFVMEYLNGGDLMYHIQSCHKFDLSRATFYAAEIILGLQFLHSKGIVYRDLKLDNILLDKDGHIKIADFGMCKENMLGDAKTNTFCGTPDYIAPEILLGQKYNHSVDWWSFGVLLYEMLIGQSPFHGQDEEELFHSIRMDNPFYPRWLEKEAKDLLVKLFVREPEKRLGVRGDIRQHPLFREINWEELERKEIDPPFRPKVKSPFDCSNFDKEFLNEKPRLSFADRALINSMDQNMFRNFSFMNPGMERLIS
Chain of Rho-associated protein kinase 1 (Homo sapiens) (Q13464 2-1354 limits assumed): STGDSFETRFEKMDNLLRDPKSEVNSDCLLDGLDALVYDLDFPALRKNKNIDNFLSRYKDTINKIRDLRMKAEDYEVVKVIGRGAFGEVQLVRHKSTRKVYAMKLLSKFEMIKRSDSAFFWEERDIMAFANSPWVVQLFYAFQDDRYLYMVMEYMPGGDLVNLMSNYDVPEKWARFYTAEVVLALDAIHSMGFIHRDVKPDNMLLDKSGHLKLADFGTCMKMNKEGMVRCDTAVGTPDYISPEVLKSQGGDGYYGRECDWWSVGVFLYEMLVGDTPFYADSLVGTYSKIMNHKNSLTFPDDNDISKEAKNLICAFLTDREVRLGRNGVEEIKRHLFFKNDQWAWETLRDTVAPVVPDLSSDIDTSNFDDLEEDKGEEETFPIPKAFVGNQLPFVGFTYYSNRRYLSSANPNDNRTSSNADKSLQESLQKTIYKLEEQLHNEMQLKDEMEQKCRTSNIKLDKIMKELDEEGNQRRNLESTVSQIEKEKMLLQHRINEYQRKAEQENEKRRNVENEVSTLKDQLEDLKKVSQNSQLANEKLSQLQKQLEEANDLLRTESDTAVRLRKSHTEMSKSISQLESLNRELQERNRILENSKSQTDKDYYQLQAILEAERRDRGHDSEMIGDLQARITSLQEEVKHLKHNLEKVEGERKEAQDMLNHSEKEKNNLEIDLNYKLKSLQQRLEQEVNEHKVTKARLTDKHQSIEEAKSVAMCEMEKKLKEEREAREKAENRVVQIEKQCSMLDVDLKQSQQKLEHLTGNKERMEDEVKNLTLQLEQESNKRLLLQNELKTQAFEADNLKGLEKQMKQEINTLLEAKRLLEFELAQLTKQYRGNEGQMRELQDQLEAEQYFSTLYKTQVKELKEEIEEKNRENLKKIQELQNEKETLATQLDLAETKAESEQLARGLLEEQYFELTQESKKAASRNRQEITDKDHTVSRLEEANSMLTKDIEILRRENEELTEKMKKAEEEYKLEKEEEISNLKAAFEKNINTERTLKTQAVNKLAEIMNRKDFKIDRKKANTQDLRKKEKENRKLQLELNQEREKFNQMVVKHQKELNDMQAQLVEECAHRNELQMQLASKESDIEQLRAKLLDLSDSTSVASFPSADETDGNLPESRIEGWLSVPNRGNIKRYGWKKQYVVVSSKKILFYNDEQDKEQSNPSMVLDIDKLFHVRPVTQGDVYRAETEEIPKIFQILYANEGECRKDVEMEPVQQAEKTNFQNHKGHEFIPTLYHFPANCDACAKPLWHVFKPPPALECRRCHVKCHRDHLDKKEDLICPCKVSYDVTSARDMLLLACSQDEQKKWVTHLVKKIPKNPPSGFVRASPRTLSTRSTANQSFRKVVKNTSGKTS

By inhibition is commonly meant the change of the read-out against control, counted positive when it falls. For `CC(=O)NCc1cccc(C#Cc2cncnc2Nc2ccc(OCc3cccc(F)c3)c(Cl)c2)c1`, the inhibition in experiment [1] was 1.3%; in experiment [2], 0.84%; in experiment [3], 0.45%; in experiment [4], 0.15%; in experiment [5], -0.29%; in [6], 0.7%. For the same compound, the inhibition worked out at 0.37% in experiment [7]; 3.28% in experiment [8]; 2.11% in [9]; 0.45% in experiment [10]; 2.16% in [11]; 1.12% in experiment [12]. Also, the inhibition in experiment [13] was 1.92%; in experiment [14], 1.14%; in experiment [15] it was 1.95%; in experiment [16], 1.31%; in experiment [17], 2.28%; in [18], 1.14%. The figures for the inhibition in experiment [19] and in [20] were 2.2% and 0.02%, respectively.
With `CCn1c(-c2nonc2N)nc2c(C#CC(C)(C)O)nc(OC[C@H](N)c3ccccc3)cc21`, the inhibition stood at 45.5% in experiment [1]; 0.16% in experiment [2]; 3.1% in experiment [3]; 55.1% in [4]; 82.7% in experiment [5]; 16.3% in [6]. Besides, the inhibition in experiment [7] turned out to be 59.4%; in experiment [8], 5.85%; in experiment [9], 29.9%; in experiment [10], 5.65%; in experiment [11] it was 25.6%; in experiment [12], 5.89%. The inhibition in experiment [13] turned out to be 28.6%; in experiment [14], 23.8%; in experiment [15], 71.3%; in experiment [16] it was 56.9%; in experiment [17], 78.8%; in experiment [18], 84.2%. In addition, the results for the inhibition in [19] and in experiment [20] were 87.1% and 2.85%, respectively.
